High-throughput results: PubChem, National Center for Advancing Translational Sciences (NCATS)
An excerpt weighted towards active compounds, which were near 12% of everything screened.
BAZ2B inh = qHTS Assay for Inhibitors of BAZ2B; 4.4% of 360,000 active; AlphaScreen BAZ2B-H3K14Ac peptide displacement; Bromodomain adjacent to zinc finger domain protein 2B (Homo sapiens), Q9UIF8; Potency, µM (titrated, usually from 114 µM), without a hit: top-dose activity change, negative = inhibition, usual class: inhibitors; also: % is scaled to controls: 0 for no effect and ±100 for the full control effect; nearly all actives have a fitted effect of over 60% in size
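Compounds, titrated to a top concentration of 110 uM, were incubated 30 min at room temperature with preformed BAZ2B/acetyl-K14 H3 peptide complex (50 nM each). Proximity signal was measured by AlphaScreen after 20 min with beads.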
PLK1 PBD block = qHTS for Inhibitors of PLK1-PDB (polo-like kinase 1 - polo-box domain): Primary Screen; Serine/threonine-protein kinase PLK1 (Homo sapiens), P53350; Plk1 PBD binding of FITC phosphopeptide, fluorescence polarization; Potency, µM, without a hit: max response, negative = inhibition, actives largely listed as inhibitors; 2.8% of 360,000 active; also: series mostly up to about 57 µM; % is scaled to controls: 0 for no effect and ±100 for the full control effect; nearly all actives have a fitted effect of over 65% in size
G9a block = qHTS Assay for Inhibitors of Histone Lysine Methyltransferase G9a. Histone-lysine N-methyltransferase EHMT2 (Homo sapiens), Q96KQ7. G9a H3K9 monomethylation, AlphaScreen, 2 h. Potency, µM (titrated, usually from 102 µM), without a hit: at the top dose activity, negative = inhibition, actives largely listed as inhibitors. 8.8% of 350,000 active; also: % is scaled to controls: 0 for no effect and ±100 for the full control effect; nearly all actives have a fitted effect of over 75% in size
Target sequence (Q96KQ7 913-1193 limits assumed): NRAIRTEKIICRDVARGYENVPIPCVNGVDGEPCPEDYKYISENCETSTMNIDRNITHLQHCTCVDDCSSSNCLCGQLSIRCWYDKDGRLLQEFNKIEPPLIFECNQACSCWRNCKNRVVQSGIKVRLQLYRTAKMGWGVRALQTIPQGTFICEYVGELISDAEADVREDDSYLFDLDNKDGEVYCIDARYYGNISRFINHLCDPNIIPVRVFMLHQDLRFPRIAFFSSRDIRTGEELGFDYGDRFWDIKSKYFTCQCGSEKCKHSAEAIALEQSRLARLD
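AlphaScreen detection with an anti-monomethyl H3K9 antibody quantified product after a 2 h room-temperature reaction containing 500 nM biotinylated H3K9 peptide, 20 µM SAM and 20 nM enzyme, which had been preincubated 15 min with compound.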
HP1b binding inh = HTS for Inhibitors of HP1-beta Chromodomain Interactions with Methylated Histone Tails. Chromobox protein homolog 1 (Homo sapiens), P83916. AlphaScreen HP1-beta / biotin-H3K9me3 peptide binding. Potency, µM (top dose mostly 114 µM), without a hit: at the top dose activity change, negative = inhibition, actives largely listed as inhibitors. 0.56% of 390,000 active. AID 540317, 2011; also: nearly all actives have a fitted effect of over 70% in size
Target sequence (P83916 whole entry, looked up): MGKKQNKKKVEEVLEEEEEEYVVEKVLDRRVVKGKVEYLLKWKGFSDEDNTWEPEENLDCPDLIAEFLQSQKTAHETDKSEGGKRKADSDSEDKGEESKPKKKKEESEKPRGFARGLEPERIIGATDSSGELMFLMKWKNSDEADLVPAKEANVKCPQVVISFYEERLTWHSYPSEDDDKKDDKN
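AlphaScreen: HP1-beta (50 nM) preformed 30 min with biotin-H3(1-18)K9me3 peptide (50 nM) in PBS pH 7.4, 0.01% Tween-20. Compound added for 30 min at RT, then streptavidin donor/nickel chelate acceptor beads (10 ug/mL) for 30 min.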
Sfp inh = qHTS Assay for Inhibitors of Bacillus subtilis Sfp phosphopantetheinyl transferase (PPTase); Biochemical Sfp PPTase activity, qHTS; 3.5% of 310,000 active; Potency, µM, for the others: largest response in the series, negative = inhibition, most hits filed as inhibitors;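 also: the enzyme is Sfp with the accession as filed and its product quenches rhodamine fluorescence; 0% = enzyme reaction without inhibitor and -100% = no enzyme wells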
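Fluorescence-quenching assay with 15 nM Sfp, 5 uM rhodamine-CoA and 12.5 uM BHQ-2-labelled ybbR peptide in pH 7.6 Hepes/MgCl2 buffer. Enzyme was pre-incubated with compound for 15 min at room temperature. Rate was taken from the 30-min fluorescence change (525/598 nm).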
JMJD2A Tudor inh = qHTS Assay for Inhibitors of JMJD2A-Tudor Domain. Lysine-specific demethylase 4A (Homo sapiens), O75164. AlphaScreen JMJD2A-Tudor / H3K4me3 peptide binding. Potency, µM (doses to about 114 µM), inactives show top-dose activity change, negative = inhibition, hits mostly inhibitors. 4.4% of 390,000 active. AID 504339, 2011; also: % is scaled to controls: 0 for no effect and ±100 for the full control effect; nearly all actives have a fitted effect of over 50% in size
The depositor's hits bear a star; ? = inconclusive; nt = not tested or not shown; [ ] = remark or other dose. Calls follow the shape of the dose curve; as a rule, active = well fitted curve in the direction sought with a large enough effect; inconclusive = small, poorly fitted or top-dose-only effect, or another doubt; inactive = no such curve, though single readings can be large; an effect the other way counts as inactive or inconclusive. Potency is read from the fitted curve at half-maximal effect.

SMILES	BAZ2B inh	PLK1 PBD block	G9a block	HP1b binding inh	Sfp inh	JMJD2A Tudor inh
Cc1ccccc1OCC(O)CO (centres undefined)	nt	nt	-14.6%[2.33 µM]	nt	37.8%	nt
Cc1cc(C)n2nc(C(=O)Nc3ccc(N4CCOCC4)cc3)nc2n1	-8.5%	-0.1%	10µM*	35.2%	-6.9%	-6.3%
COC(=O)C1(C(=O)OC)C/C=C\C/C=C\c2ccccc2C1C[N+](=O)[O-] (centres undefined)	nt	nt	nt	nt	1.3%	nt
CC(C)[C@@H]1NC(=O)c2cc([N+](=O)[O-])cc(I)c2NCCCC[C@@H](C(=O)NC(CC(=O)O)C(N)=O)NC(=O)[C@H](CO)NC1=O (some centres undefined)	50.1µM*	nt	44.7µM*	nt	21.1%	nt
COc1ccc(-c2nc(N)n(C(=O)c3ccccc3)n2)cc1	-21.3%	-5.8%	-26.1%	34.0%	5.2%	-4.1%
C/C=C/CSc1nc2c(c(=O)[nH]c(=O)n2C)n1Cc1ccc(C)cc1	3.9%	?	4.47µM*	-9.8%	?	-23.1%
Cc1[nH]n(-c2ccccc2)c(=O)c1N=Nc1ccc(F)cc1	4.47µM*	1.2%	4.47µM*	-19.7%	6.0%	?
CN(CCOc1ccccc1)CCOc1ccccc1	-21.7%	-14.4%	10.6%	-19.0%	9.5%	-26.9%
CN(C)C(=O)c1cccc(-c2cnc3cccnn23)c1	nt	4.8%	nt	nt	nt	nt
C=CCNc1nc2ccccc2nc1NS(=O)(=O)c1cccs1	?	-2.9%	-40.8%[2.33 µM]	46.1%	-7.6%	-7.2%
CCN(Cc1ccccc1)C(=O)C1CCN(S(=O)(=O)c2ccc3c(c2)CCCN3C(C)=O)CC1	2.1%	nt	8.0%[59 µM]	25.4%[57 µM]	nt	0.6%
O=C(c1cc2c([nH]c1=O)CCCC2)N1CCc2c([nH]c3ccccc23)C1c1ccccc1F (centres undefined)	?	6.3%	nt	-6.2%	-9.4%	?
Cc1[nH][nH]c(=O)c1C(c1ccc(N(C)C)c(Br)c1)c1c(C)[nH][nH]c1=O	-8.7%	0.0%	nt	8.5%	-19.5%	?
Cn1cc(Br)c(C(=O)Nc2sc3c(c2C#N)CCC3)n1	-0.4%	?	35.5µM*	-16.2%	-21.4%	-23.7%
COc1cc(NC(=O)CSc2nc(-c3ccc(C(C)C)cc3)no2)cc(OC)c1	2.6%	nt	2.2%[59 µM]	11.9%	nt	-2.3%
O=c1[nH]c2cc([N+](=O)[O-])cc([N+](=O)[O-])c2[nH]c1=O	nt	nt	nt	nt	0.4%	nt
Cc1cc(OCC(=O)Nc2nc3c(s2)CCCC3)cc(C)c1Cl	-14.2%	nt	?	-8.9%	nt	-14.6%
COCCCN1C(=O)c2ccc(C(=O)OCC(=O)N3CCN(c4ccccc4)CC3)cc2C1=O	5.4%	-4.9%	?	-7.7%	nt	-21.0%
Cn1ccc(C(=O)Nc2sc3c(c2C#N)CCC3)n1	?	?	35.5µM*	11.8%	-18.5%	1.1%
CCCn1c2ccccc2c2cnn(CC(=O)NCc3ccccc3Cl)c(=O)c21	0.8%	nt	3.4%[59 µM]	-13.5%	nt	-24.4%
c1cnc2ccc3ncccc3c2c1	-17.4%	-4.3%	?	54.0%	10.5%	-6.6%[11.4 µM]
CC(C)(C)OC(=O)NCCC(=O)N/N=C/c1cccc2nccnc12	?	-10.4%	?	59.5%	?	-30.9%
COc1ccccc1NC(=O)c1ccc(S(=O)(=O)NCc2ccco2)cc1	-37.4%	-5.3%	-16.9%	26.7%	7.7%	-28.2%
CC(C)N1CCC2(CC1)C(C#N)=C(N)NC(S)=C2C#N	-9.7%	nt	1.58µM*	nt	-9.2%	nt
O=C(NCCNC(=O)c1ccc(Cl)cc1Cl)c1ccc(Cl)cc1Cl	nt	2.8%	nt	nt	nt	nt
SMILES	BAZ2B inh	PLK1 PBD block	G9a block	HP1b binding inh	Sfp inh	JMJD2A Tudor inh
COc1ccc(NS(=O)(=O)c2ccc(-c3n[nH]c(=S)n3Cc3ccccc3)cc2)cc1	-34.8%	?	3.98µM*	-15.4%	-4.8%	25.1µM*
CCOC(=O)c1cc(-c2ccc(OC)cc2)n(CCC(=O)NC2CCN(Cc3ccccc3)CC2)c1C	39.8µM*	-12.2%	?	-32.9%	5.8%	?
CCCCCC[n+]1ccccc1/C=C/c1ccc(N(C)C)cc1	nt	59.0%	nt	nt	nt	nt
COc1cccc(NC(=O)CN(C)C(=O)c2ccc3c(c2)CC(c2ccccc2)OC3=O)c1 (centres undefined)	?	-5.6%	18.4%[2.33 µM]	-4.0%	nt	89.1µM*
CC(=O)Nc1ccc(S(=O)(=O)Nc2cc(Cl)ccc2N2CCOCC2)cc1	nt	-2.1%	nt	7.5%	nt	-24.7%
COc1ccc(-n2c(C)nc3cc(C(=O)NC4CCCCCC4)ccc32)cc1	?	nt	-16.4%[59 µM]	9.3%	nt	-13.5%
CCC1CCc2sc(C(=O)N(C)CC(=O)Nc3ccc(N4CCOCC4)cc3)cc2C1 (centres undefined)	-3.6%	-2.6%	44.7µM*	3.5%	nt	-31.1%
Cc1ccc(C)c(NC(=O)CCc2ccc(S(=O)(=O)NC3CCCCC3)cc2)c1	7.8%	6.7µM*	5.3%	-11.2%	-2.0%	-26.0%[11.4 µM]
O=C(NN=Cc1ccccc1C(=O)O)C(=O)NN=Cc1ccccc1C(=O)O	nt	5.4%	nt	12.3%[57 µM]	nt	50.1µM*
CN(C)C(=O)NC1c2ccccc2-c2ccccc21	2.2%	-1.5%	5.2%	35.4%	8.0%	2.3%
COc1ccc(S(=O)(=O)N/N=C(/C)c2ccncc2)c(OC)c1	-3.0%	?	25.1µM*	54.7%	4.6%	2.3%
Cn1c(CNC(=O)C(Cc2ccccc2)NC(=O)c2cccc(F)c2)cc(=O)n(C)c1=O (centres undefined)	0.6%	26.7µM*	1.0%	6.2%	11.2%	-30.1%
C=CCn1c(Cc2cccs2)nnc1SCC(=O)c1ccc(F)cc1	7.1%	-24.9%	39.8µM*	55.4%	2.2%	56.2µM*
Cc1cc(N2CCN(c3ccccc3)CC2)nc(-n2nc(C)cc2C)n1	?	-8.7%	10.7%[2.33 µM]	15.8%	8.1%	44.7µM*
Cc1cccc(NC(=O)CNC(=O)c2cccc(-n3cccc3)c2)c1C	14.1µM*	?	35.5µM*	?	nt	14.1µM*
OC1CCN(C(=S)Nc2ccc(Nc3ccccc3)cc2)CC1	?	?	?	-11.9%	17.8µM*	-35.0%
